# High-throughput results: PubChem, University of Kansas High Throughput Screening Laboratory
# mHTT-CaM PPI inh: mHTT-calmodulin interaction abrogation. P42858. AlphaScreen His-mHTT/GST-CaM binding, luminescence. inhibition, % at 15 µM. actives 3.6% (n = 190,000). AID 1671202;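 also: 0% = both proteins with DMSO and 100% = one protein alone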
# Target sequence (P42858 whole entry, looked up, stated change not applied): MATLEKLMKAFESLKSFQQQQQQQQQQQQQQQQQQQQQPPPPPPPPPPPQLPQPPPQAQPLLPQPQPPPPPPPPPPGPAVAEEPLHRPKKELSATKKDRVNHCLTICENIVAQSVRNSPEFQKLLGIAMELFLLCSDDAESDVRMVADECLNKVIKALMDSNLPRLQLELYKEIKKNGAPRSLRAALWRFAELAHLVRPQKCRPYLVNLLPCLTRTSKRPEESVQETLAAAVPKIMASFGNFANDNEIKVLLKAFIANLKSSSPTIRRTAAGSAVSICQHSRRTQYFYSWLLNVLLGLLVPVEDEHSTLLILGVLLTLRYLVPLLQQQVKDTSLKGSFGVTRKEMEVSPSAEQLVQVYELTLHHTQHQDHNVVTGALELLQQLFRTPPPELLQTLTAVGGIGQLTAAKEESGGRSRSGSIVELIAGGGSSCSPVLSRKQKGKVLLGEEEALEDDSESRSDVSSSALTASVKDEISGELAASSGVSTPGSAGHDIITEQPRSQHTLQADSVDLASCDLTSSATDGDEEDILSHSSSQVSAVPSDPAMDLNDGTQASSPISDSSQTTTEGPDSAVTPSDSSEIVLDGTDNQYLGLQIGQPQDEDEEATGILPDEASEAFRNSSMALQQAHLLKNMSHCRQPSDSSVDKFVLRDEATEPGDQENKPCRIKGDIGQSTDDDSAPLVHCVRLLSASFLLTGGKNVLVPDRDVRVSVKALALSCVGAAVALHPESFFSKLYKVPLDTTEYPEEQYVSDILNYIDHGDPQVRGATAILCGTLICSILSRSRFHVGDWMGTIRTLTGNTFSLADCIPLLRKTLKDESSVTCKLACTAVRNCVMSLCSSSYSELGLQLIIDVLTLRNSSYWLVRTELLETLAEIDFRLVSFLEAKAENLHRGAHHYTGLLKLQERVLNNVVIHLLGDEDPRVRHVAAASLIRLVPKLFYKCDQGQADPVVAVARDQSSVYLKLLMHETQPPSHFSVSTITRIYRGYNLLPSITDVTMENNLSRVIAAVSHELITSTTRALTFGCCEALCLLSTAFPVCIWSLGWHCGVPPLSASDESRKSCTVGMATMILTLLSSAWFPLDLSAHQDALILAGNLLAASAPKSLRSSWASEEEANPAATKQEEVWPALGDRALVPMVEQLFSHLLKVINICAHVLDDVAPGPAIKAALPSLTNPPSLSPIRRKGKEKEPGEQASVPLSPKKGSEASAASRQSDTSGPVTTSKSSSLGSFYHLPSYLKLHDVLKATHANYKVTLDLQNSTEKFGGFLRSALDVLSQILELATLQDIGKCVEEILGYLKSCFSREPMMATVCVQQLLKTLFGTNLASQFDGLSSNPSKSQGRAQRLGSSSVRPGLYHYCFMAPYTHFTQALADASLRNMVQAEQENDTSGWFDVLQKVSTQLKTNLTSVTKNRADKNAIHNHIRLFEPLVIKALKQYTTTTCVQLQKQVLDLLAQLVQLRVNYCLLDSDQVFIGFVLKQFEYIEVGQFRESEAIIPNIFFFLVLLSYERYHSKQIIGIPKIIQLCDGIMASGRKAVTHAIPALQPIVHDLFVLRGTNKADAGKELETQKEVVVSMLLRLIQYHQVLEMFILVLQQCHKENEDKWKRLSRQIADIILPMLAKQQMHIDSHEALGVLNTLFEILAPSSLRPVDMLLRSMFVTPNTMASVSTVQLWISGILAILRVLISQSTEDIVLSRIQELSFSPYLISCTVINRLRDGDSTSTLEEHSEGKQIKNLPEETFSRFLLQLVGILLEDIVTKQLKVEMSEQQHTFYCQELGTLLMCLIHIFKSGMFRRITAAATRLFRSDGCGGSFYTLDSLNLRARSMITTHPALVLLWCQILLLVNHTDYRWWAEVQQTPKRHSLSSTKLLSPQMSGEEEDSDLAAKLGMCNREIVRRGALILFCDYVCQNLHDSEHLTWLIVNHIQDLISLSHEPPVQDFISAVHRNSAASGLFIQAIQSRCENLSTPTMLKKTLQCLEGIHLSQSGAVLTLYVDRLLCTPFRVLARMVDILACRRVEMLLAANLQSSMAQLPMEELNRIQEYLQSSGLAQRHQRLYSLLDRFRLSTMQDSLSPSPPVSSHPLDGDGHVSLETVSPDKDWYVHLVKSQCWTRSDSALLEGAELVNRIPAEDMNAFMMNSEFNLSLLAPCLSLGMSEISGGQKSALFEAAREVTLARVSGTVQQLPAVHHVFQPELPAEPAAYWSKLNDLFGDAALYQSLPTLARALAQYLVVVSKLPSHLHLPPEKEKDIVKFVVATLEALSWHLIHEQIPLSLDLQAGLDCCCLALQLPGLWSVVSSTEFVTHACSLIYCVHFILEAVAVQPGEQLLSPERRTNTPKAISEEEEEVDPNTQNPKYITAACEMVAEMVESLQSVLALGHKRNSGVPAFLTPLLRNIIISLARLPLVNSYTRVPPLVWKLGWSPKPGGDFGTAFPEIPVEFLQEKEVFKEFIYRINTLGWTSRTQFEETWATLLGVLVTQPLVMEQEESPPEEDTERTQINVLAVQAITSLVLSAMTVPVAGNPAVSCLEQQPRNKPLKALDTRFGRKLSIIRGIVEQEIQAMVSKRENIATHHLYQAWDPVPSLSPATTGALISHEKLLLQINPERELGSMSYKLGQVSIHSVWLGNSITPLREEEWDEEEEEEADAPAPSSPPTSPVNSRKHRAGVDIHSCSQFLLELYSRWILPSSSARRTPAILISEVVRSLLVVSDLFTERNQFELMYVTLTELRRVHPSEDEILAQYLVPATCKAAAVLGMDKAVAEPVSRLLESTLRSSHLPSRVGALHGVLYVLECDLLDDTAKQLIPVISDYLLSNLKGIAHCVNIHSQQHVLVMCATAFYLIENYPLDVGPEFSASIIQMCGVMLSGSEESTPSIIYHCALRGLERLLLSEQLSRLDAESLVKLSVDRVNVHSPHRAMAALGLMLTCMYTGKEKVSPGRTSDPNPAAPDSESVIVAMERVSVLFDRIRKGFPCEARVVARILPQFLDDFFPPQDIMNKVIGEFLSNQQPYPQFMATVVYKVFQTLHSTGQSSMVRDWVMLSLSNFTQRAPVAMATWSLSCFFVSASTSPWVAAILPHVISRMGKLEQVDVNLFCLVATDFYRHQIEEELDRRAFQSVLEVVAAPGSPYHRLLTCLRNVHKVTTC
# Pf apPOL block: Pf-apPOL DNA polymerase inhibition; Recombinant Pf-apPOL, molecular beacon fluorescence, 1.5 h; inhibition, % at 10 µM; actives 0.25% (n = 210,000); AID 1794808
# * = called active by the depositor; x = no result given. Rows were chosen to be rich in hits. Some 3.5% of all compounds tested hit in one or more screens of this group. Rule as the data show it: active = inhibition above about 50%; inactive = the rest.
SMILES,mHTT-CaM PPI inh,Pf apPOL block
COc1ccc(NC(=O)C2CC(=O)N(CCc3c[nH]c4ccc(F)cc34)C2)c(OC)c1 (stereo not given),29,-1
CN(C)c1ccc(C(=O)NC2CCN(c3ccc(F)cc3)C2=O)cc1 (stereo not given),-2,-3
COC(CNC(=O)c1cnn2c(C)c(Cc3cccc(Cl)c3)c(C)nc12)OC,61*,-9
COc1ccc(NC(=O)c2ccc(Cl)cc2)c([N+](=O)[O-])c1,10,2
COc1cc(C2C3=C(CCCC3=O)Nc3nc(-c4ccc(O)cc4)nn32)cc(OC)c1OC (stereo not given),12,-2
Oc1cccc(C=Nc2c(-c3ccco3)nc3ccccn23)c1,49,8
CCOc1ccc(C(=O)Nc2c3c(nn2C(C)(C)C)CSC3)cc1,22,-6
O=C(Nc1ccc(I)cc1Cl)c1ncn[nH]1,96*,-6
O=C1N=C(N2CCCCC2)S/C1=C/C1=Cc2ccccc2OC1,66*,-7
COc1ccccc1Nc1nc(-c2sc(C)nc2C)cs1,-6,5
O=C(CCn1c(=O)oc2ccc(Cl)cc21)Nc1ccc2c(c1)OCCO2,-11,2
COc1ccc2c(c1)C1C=CCC1C(c1ccc([N+](=O)[O-])cc1)N2 (stereo not given),95*,4
CN(C)CCCNC(=O)c1cccs1,-12,4
CCOC(=O)N1CCN(c2nc(-c3ccc(C)cc3)nc3ccccc23)CC1,-8,2
COc1ccc(Nc2nc(N(C)C)nc3nccnc23)cc1,55*,-20
CC(C)(C)n1nc2c(c1NC(=O)C(=O)NCc1c(F)cccc1F)CSC2,60*,-1
COc1cc(OC)c(NC(=O)COc2ccccc2OC)cc1Cl,-3,4
COC(CNc1cccc(Cl)c1C#N)OC,x,0
Cn1nc(-c2ccccc2)cc1C(=O)NCCn1nc(-c2ccc(Cl)cc2)ccc1=O,-6,-8
O=C(Nc1ccc2c(N3CCCC3)ncnc2c1)c1cccc(Br)c1,25,4
Cc1cc(-c2ccc(/C=C/[N+](=O)[O-])o2)c([N+](=O)[O-])cc1C,65*,3
COc1cccc(-c2cc(C3CCN(C(=O)Nc4cc(F)cc(F)c4)CC3)[nH]n2)c1,3,-6
Cc1ccc(N2NC(=O)/C(=C\c3ccc(F)cc3)C2=O)cc1,1,8
O=c1cc(-c2cc(Br)cc3c2OCOC3)oc2ccccc12,2,7
COc1ccc(C(=S)N2CCN(C(=S)c3cc(OC)c(OC)c(OC)c3)CC2)cc1,0,-7
SMILES,mHTT-CaM PPI inh,Pf apPOL block
O=C(CN1CCN(Cc2ccccc2)CC1)N1CCCc2c1c(=O)oc1ccc(O)cc21,57*,3
Cc1ccc(-c2nc(C=Nc3ccc(I)cc3)c(O)o2)cc1,8,2
N#CC(C#N)=CNc1cc(C(F)(F)F)ccc1N1CCCCC1,x,2
CC(C)N1CCN(C(=O)C2CCCN(c3nnc4c(Cl)cccn34)C2)CC1 (stereo not given),0,-2
O=C1C2CC=CCC2C(=O)N1c1ccc(NCc2ccccn2)c([N+](=O)[O-])c1 (stereo not given),25,-15
Brc1ccc(-c2ccc(CNCc3ccco3)o2)cc1,92*,-9
Cc1ccc2ccc(C(Nc3ccccn3)c3ccccc3Cl)c(O)c2n1 (stereo not given),64*,3
C=C(c1ccccc1)C(C(=O)O)S(C)(=O)=O (stereo not given),-6,-7
O=C1CC(c2ccccc2)CC2=C1C(c1ccc(C(F)(F)F)cc1)Nc1ccccc1N2 (stereo not given),86*,-2
O=C(CSc1nc2c(c(=O)n1-c1ccc(F)cc1)SCC2)Nc1ccccc1,-2,-6
COc1cccc(CNc2ccccc2)c1,4,-2
O=C(c1cccc(OCC2CCCN(C(=O)c3ccccc3Cl)C2)c1)N1CCCC1 (stereo not given),5,-6
O=C(O)COc1ccc2c(c1)OC(=Cc1cccc(Br)c1)C2=O,-3,15
O=C1Nc2ccccc2C12CCN(S(=O)(=O)c1cccc(Cl)c1)C2 (stereo not given),77*,-1
N#CC1=C(N)Oc2n[nH]c(-c3ccc(F)cc3)c2C1c1cccc(F)c1 (stereo not given),12,-4
COc1ccc(OC)c(Nc2ncc3c(n2)CCN(Cc2ccccc2OC)C3)c1,59*,-2
Cc1ccc(C(=O)N2CCC3(CC2)NC(=O)c2cc(F)c(F)cc2N3)cc1,6,2
CC(C)(C)n1nc2c(c1NC(=O)c1cc([N+](=O)[O-])ccc1Cl)CSC2,11,-1
CCOc1cccc(CNc2ccc(F)c(Cl)c2)c1O,63*,1
COCC(=O)Nc1cc(-c2nc3cc(Cl)ccc3o2)ccc1Cl,-5,-5
COc1ccc(/C=C(\NC(=O)c2ccco2)C(=O)Nc2ccc(OC)cc2)cc1,11,1
CCOc1ccccc1C1N(c2ccc(Cl)cc2)C(=O)C2CCCN21 (stereo not given),51*,-2
Cc1ccc(-c2noc(-c3ccc(NCc4ccc(F)cc4)nc3)n2)cc1,-4,1
O=C(Nc1c(Cc2ccccc2)nc2ccccn12)C(Cl)Cl,44,22
CCCCNC(=O)OCCCN1CCC2(CCC(c3ccccc3)CC2)C1=O (stereo not given),10,-6
SMILES,mHTT-CaM PPI inh,Pf apPOL block
O=C(O)CNC(=O)c1ccccc1,-8,-8
O=C(c1cccc(Br)c1)N1N=C2CCCCCC2C1(O)C(F)(F)F (stereo not given),-31,3
COc1cc(/C=C2\NC(=O)NC2=O)cc(Cl)c1OCc1cccc(C(=O)O)c1,6,-4
COc1cccc2cc(C(=O)N3CCN(Cc4ccc5c(c4)OCO5)CC3)oc12,15,-44
COc1cccc(CNc2ccc3c(c2)CCC3)c1,67*,2
NC(=S)NN=C1c2ccccc2-c2ccccc21,55*,x
O=[N+]([O-])c1c(Cl)cc(O)c2c1C1C=CCC1C(c1ccccc1)N2 (stereo not given),75*,3
COc1ccc(C(=O)N2CCC(n3c(-c4ccco4)nc4cccnc43)C2)cc1OC (stereo not given),34,-6
COc1ccc(NC(=O)Nc2cc(C)ccn2)cc1,-3,-4
Cc1ccc2n1CCn1cc(-c3ccc(Br)cc3)cc1-2,99*,-7
OCCN=c1scc(-c2ccc(Br)cc2)n1-c1ccccc1,60*,-1
COc1cccc(CN2CCc3nc(Nc4cc(OC)ccc4OC)ncc3C2)c1,15,-5
CCSc1nnc2c(n1)OC(c1cc(OC)c(O)c(OC)c1)Nc1ccccc1-2 (stereo not given),-3,95*
O=C1c2[nH]nc(-c3ccccc3)c2C(c2cccc([N+](=O)[O-])c2)N1c1ccccc1 (stereo not given),28,28
O=C(C1CC(c2ccccc2)=NO1)N1CCCCC1 (stereo not given),1,-4
Cc1ccc(N2C(=O)CSC2c2ccc([N+](=O)[O-])cc2)cc1 (stereo not given),8,0
Cc1ccc2c(NC(=O)Cc3c(C)[nH]c(=O)[nH]c3=O)cccc2n1,-13,-9
O=C(O)c1ccc(Nc2cc(N3CCOCC3)c3noc4c3c2C(=O)c2ccccc2-4)cc1,55*,-3
Cc1ccc2cc3cc(C(=O)Nc4ccc(C(F)(F)F)cc4)oc3nc2c1,3,-2
COc1ccc2cc(C(=O)NC(C)=O)c(=Nc3ccc(F)cc3)oc2c1,4,2
Cn1nc(C(=O)NCc2ccc(Cl)cc2)c2c1CCN(C(=O)c1ccccc1F)C2,43,14
O=C(NCc1ccco1)c1ccc2nc(-c3ccccn3)c(-c3ccccn3)nc2c1,7,-10
COc1cc([N+](=O)[O-])ccc1N=Cc1nc(-c2ccccc2Br)oc1O,0,-1
